In PubChem BioAssay (Tox21):
Records with an inconclusive call do not appear. Activity calls are given as the source filed them. Calls come from the whole dose curve; as a rule, active = well fitted cell-killing curve with a large enough effect in the repeat runs; inconclusive = weak or mixed curves, or effect the other way; inactive = no such curve, though single readings can be large or run the other way.

Test: qHTS assay to identify small molecule agonists of the RXR signaling pathway - cell viability counter screen (AID 1159529); note: nearly all actives have a fitted effect of over 50% in size
Details: RXR-alpha-bla HEK293T viability, CellTiter-Glo, 16 h; series mostly up to 76.8 µM
From the text: National Center for Advancing Translational Sciences [NCATS]
NIH Chemical Genomics Center [NCGC]
U.S. Environmental Protection Agency [EPA]
National Institutes of Environmental Health Sciences [NIEHS]
National Toxicology Program [NTP]
U.S. Food and Drug Administration [FDA]
The Retinoid X receptor (RXR), a nuclear hormone receptor expressed in liver, spleen, placenta, epidermis, central nervous system. These receptors are able to form homo and heterodimers with other nuclear receptors and due to this heterodimerizing ability, RXR functions as master regulators producing diverse physiological effects. Three subtypes of RXR exist; alpha, beta and gamma. Retinoid X receptor alpha (RXR-alpha) has potential roles in metabolic signaling pathways, skin alopecia, dermal cysts, cardiac development, insulin sensitization etc. Therefore screening environmental chemicals on RXR-alpha signaling can be used for the studies focused on such therapeutic applications. For quantification of RXR-alpha ligands signaling, GeneBLAzer RXR alpha-UAS-bla HEK 293T (Life Technologies, Carlsbad, CA) cells containing a beta-lactamase reporter-gene under control of Retinoid X receptor-alpha response element were used to screen Tox21 10K library. The cytotoxicity of the Tox21 compound library against the RXR-alpha HEK 293T cell line was tested in parallel by measuring cell viability using CellTiter-Glo assay (Promega Corporation, Madison, WI) in the same wells.
Tox21 Assay Protocol Summary:
RXR-alpha HEK 293T cells were dispensed at 2,000 cells/6 uL of assay medium containing 2% charcoal-stripped FBS using a Multidrop Combi (ThermoFisher Scientific, Waltham, MA) dispenser. The assay was performed in black wall/clear-bottom 1536-well plates (Greiner Bio-One North America Inc. Monroe, NC). Tetraoctyl ammonium bromide was used as a positive control in the cytotoxicity screen. After the assay plates were incubated at 37 C and 5% CO2 for 5 hr, 23 nL of compounds dissolved in DMSO, positive control or DMSO only were transferred to the assay plate by a Pintool station (Kalypsys, San Diego, CA). The assay plates were incubated at 37 C and 5% CO2 for 16 hr. One uL of LiveBLAzer B/G FRET substrate (Life Technologies) was added using a Flying Reagent Dispenser (FRD) (Aurora Discovery, San Diego, CA) and the plates were incubated at room temperature for 2 hr. Fluorescence intensity (405 nm excitation, 460/530 nm emission) was measured using an Envision plate reader (PerkinElmer, Shelton, CT). For cytotoxicity, 4 uL/well of CellTiter-Glo reagent was added into the assay plates using an FRD. After 30 min incubation at room temperature, the luminescence intensity was measured using a ViewLux plate reader (PerkinElmer).

| Structure (SMILES) | outcome |
| --- | --- |
| Nc1nc(N)nc(NC2CC2)n1 | inactive |
| Cc1ccccc1N | inactive |
| Cc1ccc(N=C=O)cc1N=C=O | inactive |
| CCCCC(CC)C(=O)Cl (stereo not given) | inactive |
| O=[N+]([O-])c1ccc(Cl)cc1 | inactive |
| CNC(=O)O/N=C/C(C)(C)S(C)=O (stereo not given) | inactive |
| OCC(O)CCl (stereo not given) | inactive |
| COc1cc(-c2ccc(N)c(OC)c2)ccc1N | inactive |
| CCOP(=S)(OCC)Oc1cc(C)nc(C(C)C)n1 | inactive |
| CC(C)c1cccc(C(C)C)c1O | inactive |
| OCc1ccco1 | inactive |
| CCOC(=O)CC(SP(=O)(OC)OC)C(=O)OCC (stereo not given) | inactive |
| CNC(=O)Oc1cccc2ccccc12 | inactive |
| CC(=O)/C=C/c1ccccc1 | inactive |
| Cc1cc(O)ccc1Cl | inactive |
| CCOc1ccc(N)cc1 | inactive |
| [N-]=[N+]=CC(=O)OC[C@H](N)C(=O)O | inactive |
| Sc1ccccc1 | inactive |
| Clc1cnc(Oc2ccc(Oc3ncc(Cl)cc3Cl)cc2)c(Cl)c1 | inactive |
| C/C=C/c1ccc2c(c1)OCO2 | inactive |

| Structure (SMILES) | outcome |
| --- | --- |
| CN(C)C(=O)Nc1cccc(C(F)(F)F)c1 | inactive |
| CCNc1nc(Cl)nc(NC(C)C)n1 | inactive |
| N#CN=C(N)N | inactive |
| CSc1nnc(C(C)(C)C)c(=O)n1N | inactive |
| O=S(=O)(O)OOS(=O)(=O)O | inactive |
| CC(=O)C1CCOC1=O (stereo not given) | inactive |
| COS(=O)(=O)OC | inactive |
| c1ccc2c(c1)CCCC2 | inactive |
| CN(C)C(=O)C(c1ccccc1)c1ccccc1 | inactive |
| Cl[C@H]1OCCO[C@@H]1Cl | inactive |
| Nc1ccc(N)cc1 | inactive |
| C=C(C)C(=O)OCC(CC)CCCC (stereo not given) | inactive |
| COC(C)(C)CCCC(C)C/C=C/C(C)=C/C(=O)OC(C)C (stereo not given) | inactive |
| Cc1cc(Cl)ccc1OC(C)C(=O)O (stereo not given) | inactive |
| CNc1cnn(-c2cccc(C(F)(F)F)c2)c(=O)c1Cl | inactive |
| CC[N+](=O)[O-] | inactive |
| C=CC(=O)OCC(CC)CCCC (stereo not given) | inactive |
| CN(C)C(=O)Cl | inactive |
| FC(F)(F)c1ccc(Cl)cc1 | inactive |
| Oc1ccc(Cl)cc1 | inactive |
